# Source: the supplement of paper PMC3334620
# In all, about 33,000 sequences were measured (“E-score (-0.5 to 0.5)”: median about -0.012, highest 2% from about 0.27 on). This is one part of a sample in which the highest values are shown more often than they occur.
# Target: T1, Vhr1 (UniProt P40522)
# T1 sequence: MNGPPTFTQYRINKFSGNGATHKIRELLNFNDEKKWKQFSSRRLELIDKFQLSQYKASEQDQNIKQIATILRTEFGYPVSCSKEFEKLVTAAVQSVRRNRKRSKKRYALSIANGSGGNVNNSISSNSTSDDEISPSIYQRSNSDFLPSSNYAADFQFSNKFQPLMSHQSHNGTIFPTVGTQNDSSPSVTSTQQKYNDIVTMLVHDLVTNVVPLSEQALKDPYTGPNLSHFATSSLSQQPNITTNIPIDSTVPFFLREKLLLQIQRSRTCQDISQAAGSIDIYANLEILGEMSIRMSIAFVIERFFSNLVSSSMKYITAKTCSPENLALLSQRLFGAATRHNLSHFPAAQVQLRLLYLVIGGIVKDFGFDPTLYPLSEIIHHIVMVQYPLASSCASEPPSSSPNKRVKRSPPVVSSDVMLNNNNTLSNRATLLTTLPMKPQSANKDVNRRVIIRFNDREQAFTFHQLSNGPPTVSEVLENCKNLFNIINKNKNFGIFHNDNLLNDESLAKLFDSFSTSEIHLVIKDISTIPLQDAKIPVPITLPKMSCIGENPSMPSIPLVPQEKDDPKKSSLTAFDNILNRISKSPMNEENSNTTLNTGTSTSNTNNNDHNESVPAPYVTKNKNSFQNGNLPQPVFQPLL
# Test: PBM E-score (8-mer binding enrichment) (E-score (-0.5 to 0.5)); higher = stronger / more preferred TF binding
# Details: protein concentration: 200 nM; construct: GST-full length
# In short: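 Yeast transcription factors, full-length or as DNA-binding domains, were expressed with a GST tag using PURExpress in vitro transcription/translation. At about 100-200 nM they were applied to universal all-10-mer Agilent arrays, double-stranded by primer extension on fresh or once-stripped slides. Fluorescent anti-GST detected bound protein, and masliner normalised the scans. E-scores for ungapped eight-base words, pooled with reverse complements, came from the Universal PBM Analysis Suite.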
row,Sequence,PBM E-score
1,TGACAACA,0.115
2,AGTCGGAC,-0.0678
3,ACATAGCT,-0.216
4,AGTGACGG,0.00494
5,AGTTCTAG,-0.127
6,CATGTTCG,0.0242
7,GGGACACA,0.297
8,CATGTATC,0.18
9,CGTGTCAG,0.037
10,ATTCACGC,0.117
11,ACATAGTG,0.314
12,GCCGCGGC,0.237
13,CAACCGCC,-0.102
14,GATGGGTA,0.285
15,TGATGGAA,0.0625
16,CCCCTCCC,0.171
17,AAGAATAC,0.0498
18,GCGGGGGA,-0.0987
19,CACCTAGA,-0.0265
20,ATTACTTG,0.164
21,GGTATGAC,0.231
22,GCACTTGA,-0.145
23,ATGATACA,0.289
24,AGTCACAG,0.425
25,GGAATCAA,0.154

row,Sequence,PBM E-score
1,ACTGCGAG,0.0985
2,CCGCGCGA,0.22
3,GCACAGAA,-0.0823
4,ACCGCCCT,-0.0373
5,ATGCTTGA,0.0306
6,GATTCCGA,0.287
7,CCAGTCCG,-0.0813
8,ACTTTTAT,-0.304
9,CCTGAGTA,0.205
10,ACACTCAC,0.281
11,ACCCACAC,0.185
12,AGGATGAG,0.225
13,AGTTACTC,0.0219
14,ACCTGACG,-0.0943
15,AGACTAAA,0.0442
16,AGTAGTAA,0.0586
17,ATCACAAC,0.00509
18,GCTGTCCC,-0.206
19,AAGTCAAG,-0.156
20,ACTCCGAT,0.1
21,CGTGGGAG,0.0618
22,GAATCAGA,0.319
23,AATCACCG,0.266
24,CTTCATGA,0.145
25,CACACACG,0.272

row,Sequence,PBM E-score
1,ATACTATC,0.128
2,AGTGACGA,0.139
3,ACGCTTAC,-0.205
4,ACATCCCG,0.231
5,ACATCGCG,0.183
6,ACTGGCGA,0.124
7,CTGAGTGC,0.0204
8,GGGATGAC,0.323
9,CCCTCTAC,-0.113
10,ATGTCTCA,0.297
11,AAGGAGTC,0.203
12,ACCAGTCA,0.298
13,CTGTCATA,0.0334
14,CCAGCGAG,0.181
15,CAAGTCAC,0.284
16,AATGCTAC,0.072
17,CGTATGAC,0.142
18,GTATTGGA,-0.184
19,ATCACAGC,0.182
20,AGTTGGAT,0.127
21,CGTAGTCC,-0.0429
22,CCAATTCG,-0.173
23,ATAAGGGA,-0.137
24,CACACAGA,0.263
25,CATACTCA,0.285

row,Sequence,PBM E-score
1,GCAAACTA,0.0776
2,GGTCGCAC,0.0284
3,ACTTGTTG,-0.0998
4,CTCAACTA,0.106
5,AACGGGCC,-0.204
6,AGGATCTC,-0.119
7,CATAACGA,0.0162
8,ACTCACCC,0.391
9,CCAGTCAA,0.045
10,ACACGACT,0.277
11,GATATATC,0.0354
12,TATGGAGA,-0.137
13,AGCCTGAC,-0.0744
14,AACTGAAT,0.00051
15,AGTTAGGC,-0.144
16,ACGACTAA,0.194
17,CAGCGAGC,0.135
18,GCCGCCAC,-0.0771
19,AGCTGACT,0.413
20,GCAGTCAC,0.353
21,AGTCATTC,0.384
22,AATCATAG,0.329
23,CGAAAGCA,-0.046
24,CCCCCACC,-0.341
25,ATACTCAA,0.178

row,Sequence,PBM E-score
1,GAGTGTGC,0.0366
2,GCGGTCAC,-0.00992
3,ACCATGGG,0.108
4,AAACCACG,-0.079
5,TAGCGCAA,-0.0984
6,GAGACTCA,0.36
7,ATGTGTGC,0.12
8,GGTGGGAA,0.04
9,GCTGGCGA,-0.0575
10,AGTATGAC,0.311
11,CAGATCAG,-0.112
12,GATTCAGA,0.305
13,CTTCTGCA,-0.194
14,CAATCTAA,-0.13
15,CTGCATCC,-0.157
16,ATACTGAG,0.302
17,ACCTTGAT,0.0042
18,AATGGGTA,0.0928
19,GCGAATCA,0.345
20,CATCATGG,0.152
21,ACCGTTCA,-0.0238
22,ATTGGCCG,-0.13
23,AGTCTAAG,-0.0818
24,ATAGGGGC,-0.0513
25,TCGACTCA,0.349

row,Sequence,PBM E-score
1,CGGATCTA,-0.0646
2,CCAAGTCG,0.00863
3,GCGCTCAC,0.0509
4,GAGAGTAA,0.0595
5,GGCTGGTA,0.0349
6,GATGTATA,0.242
7,ACCGACTG,0.177
8,CGTCGCGA,0.181
9,GGCGTTAC,-0.119
10,TACTCGGA,0.126
11,ACTCAGCG,0.133
12,AGCGCAAT,-0.0761
13,CCTGCACA,-0.0959
14,AAAGGTTA,-0.357
15,CCGACTAC,0.269
16,AATCAGGT,0.268
17,TCCAGAAA,-0.0568
18,ACACACTC,0.293
19,CAGGGGCG,0.301
20,ACACATAG,0.102
21,AACACCGA,0.108
22,GCCCCTCA,-0.0991
23,CTAGTCAG,0.247
24,CCGTCATA,0.139
25,ACTCAGGC,0.259

row,Sequence,PBM E-score
1,GACTCGGA,0.278
2,GCATTGAC,-0.0613
3,CAACTTGG,0.0538
4,CATACATA,0.238
5,AAAGGTGC,-0.162
6,TACGAGCA,-0.0868
7,TCTGCCCA,-0.179
8,GCGGGTGA,0.293
9,AGGATTGG,-0.0691
10,CTCTCATC,-0.131
11,AAAAAAGC,-0.19
12,ATTCATTC,0.165
13,ACTACTAA,0.0623
14,AGAAGATG,-0.183
15,ACGCCTTG,-0.0936
16,CACGGCGG,0.102
17,CGTGAGCC,0.0956
18,AGTCATCC,0.464
19,ATAGTTGA,0.0409
20,CAGTCGTA,0.132
21,CCTTCGCC,-0.031
22,ATTCGATG,0.0921
23,TAGTCACA,0.394
24,CGTGAGAC,0.0393
